FUS yeast rescue – rescues growth of FUS-expressing yeast; AID 1347120; hit rate 0.24% among 390,000; Potency, µM (series often up to 76.6 µM), actives largely listed as activators; S. cerevisiae FUS-expressing, growth rescue, OD600, 24 h;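 note: plate controls were DMSO vehicle for no effect and reference control for full effect; nearly all actives have a fitted effect of over 55% in size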
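Steps: raffinose overnight preculture; dilution to OD 0.005 in 2% galactose minimal medium; compound addition (concentration series); 24hr at 30C, 99% humidity; absorbance read at 600 nm.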
TDP-43 yeast inh – rescues yeast growth from TDP-43 toxicity; TDP-43 expressing yeast growth rescue, BacTiter-Glo, 24 h; Potency, µM (series often up to 46.1 µM), inactives show top-dose growth rescue (activation), hits mostly activators; hit rate 1.8% among 410,000; AID 652104; note: % of control where 0% means no effect; nearly all actives have a fitted effect of over 50% in size
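Luminescence from BacTiter-Glo reports growth of TDP-43-expressing yeast after 24 hr at 30 deg C with compound. Cells were raffinose-pregrown to mid-log, then seeded in galactose medium at OD600=0.02.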
ClpP mod – qHTS Assay for Activators of ClpP; purified B. subtilis ClpP, FRET peptide cleavage, 20 min; hit rate 1.9% among 340,000; ATP-dependent Clp protease proteolytic subunit (Bacillus subtilis (strain 168)), P80244; Potency, µM (doses to about 57.5 µM), for the others: top-dose activity change, negative = active; active = well fitted falling curve with a large enough effect; inconclusive = small, poorly fitted or top-dose-only effect; inactive = no such curve, though single readings can be large or run the other way; note: the source files actives as falling curves though it sought activators and does not explain the sign; nearly all actives have a fitted effect of over 65% in size
Target sequence (P80244 whole entry, looked up): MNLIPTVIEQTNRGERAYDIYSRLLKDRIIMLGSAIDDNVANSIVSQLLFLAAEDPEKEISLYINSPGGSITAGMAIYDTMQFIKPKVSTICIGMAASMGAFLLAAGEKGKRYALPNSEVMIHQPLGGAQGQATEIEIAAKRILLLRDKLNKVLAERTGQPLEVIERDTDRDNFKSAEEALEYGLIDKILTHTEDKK
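Buffer: 100 mM Tris/HCl pH8, 100 mM KCl, 0.05% low protease BSA, 2.5% glycerol, 0.01% Tween-20. ClpP 10 microg/mL final; 20 min RT; delta FRET normalized to ADEP and DMSO controls.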
aSyn yeast inh – alpha-synuclein toxicity inhibition in yeast; Potency, µM (doses to about 46.1 µM), for the others: at the top dose growth rescue (activation), actives largely listed as activators; hit rate 0.14% among 370,000; Yeast expressing alpha-synuclein, growth rescue, BacTiter-Glo, 24 h; note: % of control where 0% means no effect; nearly all actives have a fitted effect of over 65% in size
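Screening used galactose-induced yeast with toxic alpha-synuclein levels, exposed to compound for 24 hr at 30 deg C. Cell growth, read with BacTiter-Glo luminescence, gave the measured signal.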
Abeta yeast res – A-beta toxicity reversal in yeast; yeast expressing A-beta42, growth rescue, OD600, 48 h; response scale: 0% DMSO, 100% iron-clioquinol control; Potency, µM (highest dose often 46.1 µM), hits mostly activators; hit rate 0.063% among 410,000; AID 1347071; note: nearly all actives have a fitted effect of over 55% in size
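Yeast growth medium received pinned compounds, then yeast cells expressing toxic A-beta were added; plates incubated at 30 C for 48 hr. Growth read as absorbance at 600 nm, normalized to DMSO and equimolar FeCl3 plus clioquinol controls.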
MmCpn inh – inhibitors of Methanococcus maripaludis chaperonin TRiC (MmCpn); purified Mm-Cpn ATPase, ADP Transcreener TR-FRET; Potency, µM (top dose mostly 76.9 µM), for inactives: at the highest dose activity, negative = inhibition, hits mostly inhibitors; hit rate 0.031% among 330,000; note: % is set by controls: 0 for no effect and ±100 for the full control effect; nearly all actives have a fitted effect of over 80% in size
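Eu-cryptate anti-ADP/ADP-d2 competition gives a ratio inversely related to ADP. Enzyme at 25 nM was pre-exposed to compound for 10 min, then given 10 uM ATP for 30 min, 37°C throughout.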
* = called active by the depositor; i = inactive; ? = inconclusive; nt = no result given. In the library only some 3.6% were active in any assay of this set; here they are far more common. Unless noted, calls come from the whole dose curve; as a rule, active = well fitted curve in the direction sought with a large enough effect; inconclusive = small, poorly fitted or top-dose-only effect, or another doubt; inactive = no such curve, though single readings can be large; an effect the other way counts as inactive or inconclusive. Potency is the fitted concentration of half-maximal effect.

SMILES | FUS yeast rescue | TDP-43 yeast inh | ClpP mod | aSyn yeast inh | Abeta yeast res | MmCpn inh
COc1ccc(OCC(=O)NCc2ccc(Cl)cc2)cc1 | i | 27.9% | nt | 19.9% | i | -0.7%
CCNC(=O)OCC(CC)NC(=O)OCC(C)C (centres undefined) | i | -12.0% | 0.8% | 1.9% | i | -10.5%
CCOC(=O)c1c(-c2ccccc2)oc2ccc(OCc3ccccc3Br)cc12 | i | 6.1% | ? | nt | i | nt
CCOC(=O)CCCN1C(=O)CCn2nc(-c3cn(C)c4ccccc34)cc21 | i | 28.5% | -7.0% | nt | i | nt
Cc1ccc(Cl)cc1N1CCN(C(=O)c2cc3ccc4cccnc4c3[nH]2)CC1 | i | 20µM* | -6.2% | nt | i | nt
CCOc1ccccc1NC(=O)CSc1ccccc1 | i | 14.1µM* | 0.7% | 2.9% | i | -0.9%
CS(=O)(=O)N(CC(=O)N/N=C/c1cc2c(cc1Br)OCO2)c1ccccc1Br | nt | 17.4% | ? | -18.5% | i | -6.5%
Cc1ccc(-c2noc(CSc3nnc(C)n3-c3ccc(C)cc3)n2)cc1 | ? | 0.0% | 1.2% | nt | i | nt
Cc1ccc(N2CCN(c3nc4c(S(=O)(=O)c5ccc(C)c(C)c5)nnn4c4ccccc34)CC2)c(C)c1 | i | -5.1% | 0.9% | nt | i | nt
O=C(CSc1nnc(COc2ccccc2Cl)o1)NC(=O)NC1CCCC1 | ? | 2.7% | 1.2% | 17.8µM* | i | 0.2%
CCCCOc1ccc(C2c3c(oc4ccc(C)cc4c3=O)C(=O)N2CCCN(C)C)cc1OCC (centres undefined) | i | -0.6% | 1.5% | nt | i | nt
Cc1ccccc1OCC(=O)NNC(=S)NC(=O)c1ccco1 | i | 7.08µM* | -0.4% | ? | ? | -3.5%
CCN(CC)S(=O)(=O)c1ccc(NC(=O)c2cc3ccc4cccnc4c3[nH]2)cc1 | i | 21.3% | ? | nt | i | nt
CCc1ccc(N2C(=O)Cc3c2nc(N)c(C#N)c3N)cc1 | 25.1µM* | -0.3% | -7.3% | -6.2% | i | -0.4%
COc1cccc(CCNC(=O)c2cnc3sc(N4CCCC4)nn3c2=O)c1 | i | ? | 4.3% | nt | i | nt
COc1ccccc1Nc1ncnc2c1nc1n2CCCCC1 | i | 11.7% | 1.5% | nt | i | nt
COc1cc(C(=O)NNC(=O)c2nn(C)c(=O)c3ccccc23)cc(OC)c1OC | i | 3.16µM* | -0.9% | -5.6% | i | 1.2%
CCn1c(C(=O)NCc2ccccc2Br)cc2oc3ccccc3c21 | i | 16.2% | 22.4µM* | -4.9% | i | nt
CCn1c2c(c(=O)n3ncc(C(=O)Nc4ccc(C(=O)OC)cc4)c13)CN(Cc1ccc(OC)cc1)CC2 | ? | 3.6% | ? | nt | i | nt
COc1cccc(C(Nc2ccccc2)c2ccc3ccc(C)nc3c2O)c1 (centres undefined) | i | 22.4µM* | -1.2% | 17.8µM* | ? | nt
COc1ccc(CNC(=O)c2ccc(-c3cnn(C)c3)c3ccoc23)cc1OC | i | 21.8% | -26.5% | 3.1% | i | nt
Cc1ccc(S(=O)(=O)N2CCCC2c2cccc3[nH]cc(C)c23)cc1 (centres undefined) | i | nt | nt | nt | nt | nt
COc1ccc(-c2nnc(N(C)C(=O)c3ccno3)s2)cc1 | i | -5.0% | 22.4µM* | -7.3% | i | ?
Cc1ccc(NCN2C(=O)C3C4CCC(C4)C3C2=O)cc1 (centres undefined) | nt | nt | nt | nt | nt | -1.4%
O=C(Oc1ccc(Br)cc1C(=S)N1CCCC1)c1ccccc1F | nt | 15.8µM* | 3.6% | 5.1% | i | 2.0%
CCc1nc2sc(C(C)=O)c(N)c2c2c1CCCC2 | i | ? | 3.9% | 9.2% | i | -3.8%
O=S(=O)(Nc1cccc(-c2ccc(N3CCCC3)nn2)c1)c1ccc(F)c(C(F)(F)F)c1 | i | 3.5% | -5.0% | nt | i | nt
Nc1ccc(C(=O)OCC(=O)Nc2ccc([N+](=O)[O-])cc2C(F)(F)F)cc1 | i | ? | 22.4µM* | 11.4% | i | -1.1%
O=C1NC(=O)c2c(NC(=O)C3CCCO3)cccc21 (centres undefined) | i | -5.0% | 15.8µM* | -4.8% | i | nt

Screening results (PubChem)
